Compound activity from PubChem BioAssay.
Rows were chosen to be rich in hits. Some 8.2% of all compounds tested hit in one or more screens of this group.
KB-V1 cytotox = KB-V1 MDR subline cytotoxicity; Potency, µM (top dose mostly 46.1 µM), hits mostly cytotoxic; KB-V1 MDR cells viability, CellTiter-Glo, 72 h; 3.4% of 400,000 active; AID 1347076; note: nearly all actives have a fitted effect of over 60% in size
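KB-V1 cells (P-gp-expressing MDR subline of KB-3-1) in phenol-red-free DMEM with 10% FBS were exposed to library compounds over a concentration series for 72 h at 37 degrees C. Viability read by CellTiter-Glo luminescence; concentration-effect curves fitted after normalization.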
SW480 rerep = inducers of DNA re-replication in SW480 colon cancer cells; Potency, µM (titrated, usually from 46.1 µM), actives largely listed as activators; SW480 DNA re-replication, Hoechst DNA content imaging, 48 h; 1.8% of 340,000 active; note: nearly all actives have a fitted effect of over 55% in size
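DNA re-replication was detected as more nuclei of elevated Hoechst intensity after 48 hr exposure to compound (23 nL pinned per well of 250 cells).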
KB-3-1 cytotox = kills parental KB-3-1 adenocarcinoma cells; Potency, µM (series often up to 46.1 µM), actives largely listed as cytotoxic; 1.4% of 400,000 active; KB-3-1 viability, CellTiter-Glo ATP luminescence, 72 h; AID 1347075; note: nearly all actives have a fitted effect of over 60% in size
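Cytotoxicity measured as CellTiter-Glo luminescence after 72 h at 37 C. Compound titrations were pinned onto drug-naive KB-3-1 parental adenocarcinoma cells grown in DMEM with 10% FBS, and normalized data fitted to concentration-response curves.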
MCF10A rereplic = inducers of DNA re-replication in MCF 10A breast cells | Potency, µM (doses to about 46.1 µM), actives largely listed as activators | AID 624296 | 2.9% of 350,000 active | MCF 10A DNA re-replication, Hoechst nuclear intensity, 48 h; note: nearly all actives have a fitted effect of over 50% in size
ELG1 repair inh = ELG1-dependent DNA repair inhibition. Potency, µM (titrated, usually from 46.1 µM), most hits filed as inhibitors. HEK293T ELG1-luciferase reporter, luminescence, 16 h; DNA damage induced by 5-fluorouridine. 2.3% of 330,000 active. AID 504467; note: nearly all actives have a fitted effect of over 55% in size
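Overnight (16 hr) co-exposure of 2,000 cells/well to 5-fluorouridine and compound at 37 °C preceded detection. Luciferase was quantified via ONE-Glo luminescence; loss of signal denotes inhibition.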
Large screens that a line does not name were inactive. Calls come from the whole dose curve; as a rule, active = well fitted curve in the direction sought with a large enough effect; inconclusive = small, poorly fitted or top-dose-only effect, or another doubt; inactive = no such curve, though single readings can be large; an effect the other way counts as inactive or inconclusive.

Cc1c2cnn(-c3ccccc3)c(=O)c2c(C)n1CC(=O)Nc1ccccc1Br	none (no result: SW480 rerep, MCF10A rereplic, ELG1 repair inh)
CCc1cccc2c(C(=O)CN3C(=O)NC(C)(c4cccc5ccccc45)C3=O)c[nH]c12 (stereo unspecified)	KB-V1 cytotox 23µM, KB-3-1 cytotox inconclusive, MCF10A rereplic 15µM
CC(=O)Nc1ccc(NC(=O)CSc2nc(N)c(NC(=O)c3ccccc3F)c(=O)[nH]2)cc1	none
O=C(C(=Cc1ccc(F)cc1)C(=O)c1ccccc1)c1ccccc1	KB-V1 cytotox 21µM, KB-3-1 cytotox 18µM (no result: SW480 rerep, MCF10A rereplic, ELG1 repair inh)
CCOc1ccc(Br)cc1/C(C)=N\NC1=NCCN1	KB-V1 cytotox inconclusive, SW480 rerep inconclusive, KB-3-1 cytotox 6.5µM, MCF10A rereplic inconclusive, ELG1 repair inh inconclusive
Cc1cc(N2CCC(C)CC2)nc2ccc(NC(=O)/C=C/c3cccc(Cl)c3)cc12	none (no result: SW480 rerep, MCF10A rereplic, ELG1 repair inh)
O=C(CC1C(=O)N(c2ccccc2)C(=O)N1CCC1=CCCCC1)Nc1ccc(F)cc1 (stereo unspecified)	none (no result: SW480 rerep, MCF10A rereplic, ELG1 repair inh)
COc1ccc(S(=O)(=O)N2CCc3ccccc32)cc1NC(C)=O	KB-V1 cytotox inconclusive, SW480 rerep inconclusive, KB-3-1 cytotox 23.1µM, MCF10A rereplic 8.2µM
Cc1cccc(C(C)C)c1NC(=O)c1ccc2c(c1)CCN2S(C)(=O)=O	none (no result: SW480 rerep, MCF10A rereplic, ELG1 repair inh)
CC(=O)N1CCCc2cc(S(=O)(=O)N3CCC(C(=O)Nc4cccc(Cl)c4C)CC3)ccc21	none (no result: SW480 rerep, MCF10A rereplic, ELG1 repair inh)
CCOC(=O)c1c(NC(=O)c2cc3n(n2)C(C(F)(F)F)CC(c2ccccc2)N3)sc(C)c1C (stereo unspecified)	SW480 rerep 16.4µM, ELG1 repair inh inconclusive
COc1cc(C(=O)NCc2cccc3ccccc23)cc(Cl)c1OC	KB-V1 cytotox 18.4µM, MCF10A rereplic inconclusive, ELG1 repair inh inconclusive
NC(=S)N/N=C\c1c(OCc2ccccc2Cl)ccc2ccccc12	ELG1 repair inh inconclusive
COc1ccc(-c2nc(-c3ccc(NC(=O)c4ccc(Br)o4)cc3)no2)cc1OC	MCF10A rereplic 2.6µM, ELG1 repair inh inconclusive
CC(=O)NC(CCc1ccc(Cl)c(Cl)c1)c1cccc(O)c(=O)c1 (stereo unspecified)	KB-V1 cytotox 8.2µM, KB-3-1 cytotox inconclusive (no result: SW480 rerep, MCF10A rereplic, ELG1 repair inh)
Cc1ccc(S(=O)(=O)NC(Cc2ccccc2)C(=O)NN)cc1 (stereo unspecified)	SW480 rerep inconclusive
CC(Oc1ccc(C#N)cc1)C(=O)N1CC=C(c2ccccc2)CC1 (stereo unspecified)	KB-V1 cytotox 13µM, SW480 rerep inconclusive, KB-3-1 cytotox 16µM, MCF10A rereplic 16µM, ELG1 repair inh inconclusive
Cc1cccc(NC(=O)/C(C#N)=C/c2cn(CC(=O)NCc3ccco3)c3ccccc23)c1	SW480 rerep inconclusive, MCF10A rereplic 8.2µM
O=C(NCCC1=CCCCC1)c1cc(COc2c(F)cccc2F)on1	none
CCCCn1c(N)c(C(=S)NC(=O)CC(C)(C)C)c(=O)n(C)c1=O	KB-V1 cytotox inconclusive, KB-3-1 cytotox inconclusive, MCF10A rereplic 21µM
CN1C(=S)SC(N(O)C(=O)Nc2ccc(Cl)c(Cl)c2)C1(C)C (stereo unspecified)	KB-V1 cytotox 18µM, KB-3-1 cytotox inconclusive, MCF10A rereplic inconclusive, ELG1 repair inh inconclusive
CCN(CC)S(=O)(=O)c1ccc(C(=O)Nc2cc3oc4ccccc4c3cc2OC)cc1	ELG1 repair inh inconclusive
O=C(Nc1cccc(C(F)(F)F)c1)c1cc(-c2ccco2)on1	none
CCOc1ccc(OCC)c(S(=O)(=O)NCc2ccccc2)c1	none
O=C(CSC1=N/C(=C/c2ccc(Cl)c(Cl)c2)C(=O)N1c1ccccc1F)NC1CC1	KB-V1 cytotox 15µM, SW480 rerep inconclusive, MCF10A rereplic 15µM, ELG1 repair inh inconclusive
Cc1cccc(C)c1NC(=O)CCCSc1nnc(-c2ccc(Cl)cc2)n1-c1ccccc1	KB-V1 cytotox 2.9µM, SW480 rerep inconclusive, KB-3-1 cytotox 4.1µM, MCF10A rereplic inconclusive, ELG1 repair inh 21µM
Cc1nc2ccc(NC(=O)c3ccc([N+](=O)[O-])cc3[N+](=O)[O-])cc2s1	KB-V1 cytotox inconclusive, ELG1 repair inh 21µM
Cc1cccc(N2CCN(C(=O)c3cccc(S(=O)(=O)N4CCCCC4)c3)CC2)c1C	KB-V1 cytotox inconclusive, SW480 rerep inconclusive, KB-3-1 cytotox inconclusive, MCF10A rereplic 15µM, ELG1 repair inh 13µM
O=c1[nH]c(SCc2ccccc2Cl)nc2c1CCC2	none
CCn1c(=O)c(C(=O)NNS(=O)(=O)c2ccc(Cl)cc2)c(O)c2ccccc21	KB-V1 cytotox 14.6µM, MCF10A rereplic inconclusive
